Laboratory results: PubChem BioAssay (Tox21)
Results filed as inconclusive are left out. A call without a number means that no potency is given here. Some compounds were tested as several samples or in several runs, with calls that do not always agree. Calls of active or inactive are those of the source. Calls follow the shape of the dose curve; as a rule, active = well fitted inhibition curve with a large enough effect in the repeat runs; inconclusive = weak or mixed curves, or effect the other way; inactive = no such curve, though single readings can be large or run the other way.

molecular target: Nuclear receptor ROR-gamma (Homo sapiens) (UniProt P51449); test: qHTS assay to identify small molecule antagonists of the retinoid-related orphan receptor gamma (ROR-gamma) signaling pathway (AID 1159521; also: nearly all actives have a fitted effect of over 50% in size); conditions: Tet-on RORgamma CHO cells, RORE-luciferase, 16 h; series mostly up to 92.4 µM
Source text: U.S. Tox21 Program National Center for Advancing Translational Sciences [NCATS] NIH Chemical Genomics Center [NCGC] U.S. Environmental Protection Agency [EPA] National Institutes of Environmental Health Sciences [NIEHS] National Toxicology Program [NTP] U.S. Food and Drug Administration [FDA] Tox21 Assay Overview: Nuclear steroid hormone receptors are involved in many biological processes including inflammatory responses, cell proliferation, and apoptosis. Environmental factors or compounds disrupting these nuclear receptor pathways and gene expression may promote susceptibility to immunotoxicants and autoimmune diseases. One important group of these expression factors are the retinoid-related orphan receptors. To assess compounds that may interfere with the retinoid-related orphan receptor gamma (ROR-gamma) transcription factor, a cell-based luciferase assay was used. The CHO cell-based assay utilizes a TET-inducible ROR expression factor and ROR response element-LUC reporter gene. Reporter gene activity was induced using Doxycycline Hyclate and measured after 16 hr incubation. Tet-on ROR gamma CHO cells were used to screen against the Tox21 10K compound library for ROR gamma antagonists by quantification of decreased reporter gene activity in terms of decreased luminescence.
Tox21 Assay Protocol Summary: Tet-on ROR gamma CHO cells were dispensed at 1,000 cells in 4 uL of culture medium per well into white wall/solid bottom 1536-well plates using a Multidrop Combi (Thermo Scientific, Waltham, MA) dispenser. Following incubation at 37 C and 5% CO2 for 4 hr, 23 nL of compounds dissolved in DMSO, positive controls or DMSO only were transferred by a Pintool station (Kalypsys, San Diego, CA) and after 2 hr incubation at 37 C, one ul of 1 uM (final concentration) of Doxycycline Hyclate was added to all the wells by using a Flying Reagent Dispenser (FRD) (Aurora Discovery, San Diego, CA). After 16 hr incubation at 37 C and 5% CO2, 5 uL of ONE-Glo reagent (Promega Corporation, Madison, WI) was added to each assay plate using FRD. After 30 min incubation at room temperature, luminescence was quantified on a ViewLux plate reader (Perkin Elmer, Waltham, MA).
Potency is read from the fitted curve at half-maximal effect.

SMILES	Potency
CC(C)Cc1ccc(C(C)C(=O)O)cc1 (stereo not given)	inactive
CC(=O)Oc1ccccc1C(=O)O	inactive
CC(O)COc1ccccc1 (stereo not given)	inactive
CC(C)CC(C)CC(O)CC(C)C (stereo not given)	inactive
N[C@@H](Cc1c[nH]c2ccc(O)cc12)C(=O)O	inactive
CC(=O)c1ccc(S(=O)(=O)NC(=O)NC2CCCCC2)cc1	inactive
C/C=C/c1ccc(O)c(OC)c1	inactive
CCCCC/C(C=O)=C\c1ccccc1	inactive
CCCCCCCC(=O)OCC(O)CO (stereo not given)	inactive
CC1=NN(c2ccccc2)C(=O)C1	inactive
C[C@]12C[C@H](O)[C@H]3[C@@H](CCC4=CC(=O)CC[C@@]43C)[C@@H]1CC[C@@H]2C(=O)CO	48.6 µM (active) and inactive
C=CCOC(=O)CC(C)C	inactive
NC(=O)N1c2ccccc2C=Cc2ccccc21	inactive
CC1(C)O[C@@H]2[C@@H](CO[C@@]3(COS(N)(=O)=O)OC(C)(C)O[C@@H]23)O1	inactive
COc1ccccc1NC(=O)CC(C)=O	inactive
N[C@@H](Cc1c[nH]c2ccccc12)C(=O)O	inactive
CN(C)Cc1cc(CN(C)C)c(O)c(CN(C)C)c1	inactive
Cc1c(N(C)C)c(=O)n(-c2ccccc2)n1C	inactive
Cc1cccc(C)c1O	inactive
COc1cc(O)c(C(=O)c2ccccc2)cc1S(=O)(=O)O	inactive

SMILES	Potency
COC(=O)C1CCC(C(=O)OC)CC1 (stereo not given)	inactive
CCOC(=O)C(C)(C)Oc1ccc(Cl)cc1	inactive
Nc1ccc(N=Nc2ccccc2)c(N)n1	inactive
NC(N)=NC(N)=NCCc1ccccc1	30.6 µM (active)
C#C[C@]1(O)CC[C@H]2[C@@H]3CCC4=CC(=O)CC[C@@H]4[C@H]3CC[C@@]21CC	48.6 µM (active) and inactive
CCCCOCCOCCSC#N	inactive
CCN(CC)CCOC(=O)c1ccc(N)cc1	inactive
Cc1cccc2ccccc12	inactive
CC1=C(/C=C/C(C)=C/C=C/C(C)=C/C(=O)O)C(C)(C)CCC1	inactive
COc1ccccc1O	inactive
C1CNCCN1	inactive
C#C[C@]1(O)CC[C@H]2[C@@H]3CCc4cc(O)ccc4[C@H]3CC[C@@]21C	30.4 µM (active) and inactive
Cc1cccc(Nc2cc(Cl)nc(SCC(=O)O)n2)c1C	inactive
CC(C)(C)CC(C)(C)c1ccc(O)c(-n2nc3ccccc3n2)c1	49.2 µM (active) and inactive
O=C1CCCCCN1	inactive
CC(=O)OC/C=C(C)/C=C/C=C(C)/C=C/C1=C(C)CCCC1(C)C	inactive
OC[C@@H](O)[C@@H](O)[C@H](O)[C@H](O)CO	inactive
CCN1CCCC1=O	inactive
O=C1OC(c2ccc(O)cc2)(c2ccc(O)cc2)c2ccccc21	8.57 µM (active) and inactive
NC(=O)c1ccc([N+](=O)[O-])cc1Cl	inactive
